Screening results as filed in PubChem.
A selection: hits, their analogues and other compounds. The true share with any hit is near 8%.
LASV entry inh = qHTS for Inhibitors of binding or entry into cells for Lassa Virus. Lassa virus pseudotype entry inhibition, cell reporter. Potency, µM (series often up to 37.9 µM), for inactives: top-dose activity change, negative = inhibition, usual class: inhibitors. 1.2% of 300,000 active; calls by dose curve; tested in HEK293 cells; also: potency is read from the fitted curve at half-maximal effect; % is scaled to controls: 0 for no effect and ±100 for the full control effect; nearly all actives have a fitted effect of over 50% in size
HCV inhibitor = qHTS Assay for Inhibitors of Hepatitis C Virus (HCV) | Huh7.5.1 HCVcc-Cre infection, luciferase reporter, 44 h | Potency, µM (titrated, usually from 41.8 µM), for the others: at the highest dose activity change, negative = inhibition, actives largely listed as inhibitors | 3.4% of 340,000 active; active = well fitted inhibition curve with a large enough effect; inconclusive = small, poorly fitted or top-dose-only effect, or another doubt; inactive = no such curve, though single readings can be large or run the other way; also: potency is read from the fitted curve at half-maximal effect; % is scaled to controls: 0 for no effect and ±100 for the full control effect
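Whole-lifecycle infectious HCVcc-Cre system; cells 1,000/well, compound then virus (~0.5 moi) added 4 h after plating, 44 h culture. Luciferase read 15 sec following 15 min substrate incubation, room temp.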
HCMV inh = qHTS Assay for inhibitors of the human cytomegalovirus (HCMV); HFF cells, HCMV-luciferase reporter, 72 h; active compounds read low; activity change, negative = inhibition, % at 57.5 µM; 4.5% of 410,000 active; in the data active = activity change below about -60%; inconclusive = no clear call, values can overlap the other calls; inactive = above about -39%; also: % is scaled to controls: 0 for no effect and ±100 for the full control effect
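Steps: HFFs plated, 16 h 37C; compounds added; HCMV-luciferase added to MOI 1 PFU/cell; 72 h 37C; OneGlo reagent, 5 min room temperature; luminescence read, normalized to controls.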
SARS PLP yeast = qHTS of Yeast-based Assay for SARS-CoV PLP. S. cerevisiae expressing SARS-CoV PLpro, growth rescue. Potency, µM (highest dose often 32.9 µM), inactives show at the top dose activity, positive = growth rescue, actives largely listed as activators. 0.19% of 330,000 active; calls by dose curve; also: potency is read from the fitted curve at half-maximal effect; 0% is about no effect; nearly all actives have a fitted effect of over 55% in size
Marburg entry inh = qHTS for inhibitors of binding or entry into cells for Marburg Virus; Marburg virus pseudotyped entry inhibition, cell reporter; Potency, µM (titrated, usually from 37.8 µM), for the others: at the top dose activity change, negative = inhibition, hits mostly inhibitors; 1.8% of 300,000 active; calls by dose curve; tested in HEK293 cells; also: potency is read from the fitted curve at half-maximal effect; % is scaled to controls: 0 for no effect and ±100 for the full control effect
FMDV antiviral = High Throughput Screening for Foot and Mouth Disease Virus Antivirals. FMDV antiviral cell-based qHTS. Potency, µM (series often up to 57.9 µM), inactives show top-dose activity change, negative = inhibition, actives largely listed as inhibitors. 1.2% of 410,000 active. AID 1159524, 2015; calls by dose curve; tested in HEK293T cells; also: read-out not given here; potency is read from the fitted curve at half-maximal effect; % is scaled to controls: 0 for no effect and ±100 for the full control effect; nearly all actives have a fitted effect of over 45% in size
* = called active by the depositor; ? = inconclusive; . = no result given; ! = repeats disagree; [ ] = dose if it differs, or a comment.

SMILES	LASV entry inh	HCV inhibitor	HCMV inh	SARS PLP yeast	Marburg entry inh	FMDV antiviral
CCOC(=O)C1=C(C)Nc2ncnn2C1/C=C/c1ccccc1 (stereo not drawn)	-7%	-24%	81	.	?	0%
N#Cc1cccc(NC(=O)c2cc(C3CCCCN3C(=O)C3CC3)on2)c1 (stereo not drawn)	.	.	-63*	.	.	?
CCOc1ccc(CCN2C(=S)N([C@@H](CC(C)C)CN3CCC[C@@H]3CN3C(=S)NC[C@@H]3CC(C)C)C[C@@H]2Cc2ccc(O)cc2)cc1	.	.	-98*	.	.	-22%
CC(=O)c1ccc(N2CCN(CC(O)COC(c3ccccc3)c3ccccc3C)CC2)cc1 (stereo not drawn)	0%	11µM*	30	0%	?	2%
COc1ccc(-n2c(C)cc(/C=C/c3nc(O)c([N+](=O)[O-])c(=O)[nH]3)c2C)cc1	-5%	7%	-61*	0%	7%[46.1 µM]	1%
O=C(CSc1nnnn1-c1ccc(O)cc1)Nc1cccc(S(=O)(=O)N2CCCC2)c1	?	?	-73*	-3%	?	-12%
Cc1ccc(S(=O)(=O)NCC(c2ccc(N(C)C)cc2)N2CCc3ccccc32)cc1C (stereo not drawn)	-11%[46.1 µM]	.	-20	.	.	30%
COCc1cccc(-c2cccc3c2COCC(=O)N3Cc2ccccc2)c1	.	.	-5	.	.	.
CN1C(=O)c2ccccc2Sc2ccc(NC(=O)NCc3ccc(Cl)cc3)cc21	-21%[46.1 µM]	.	-89*	.	?	?
O=C(/C(=C/O)N=Nc1ccccc1)c1ccc(Cl)cc1	?	?	-38	-32%	?	?
C[C@@H]1CN([C@@H](C)CO)C(=O)CCCn2nncc2CO[C@@H]1CN(C)C(=O)Nc1ccc(-c2cccs2)cc1	.	.	-6	.	.	-20%
CN(Cc1ccccc1)C1=CC(=[N+]2CCCC2)CC(C)(C)C1	?	?	-99*	0%	?	?
COc1ccc2c(c1)c1c(c(=O)n(-c3ccccc3C)c(=O)n1CC(=O)N1CCCC1)n2C	6%[46.1 µM]	.	-4	.	.	-4%
C=Cc1ccc(Cn2c(SCC(=O)N3CCN(c4ccc(F)cc4)CC3)nc3ccccc32)cc1	.	.	-3	.	4%[46.1 µM]	0%
CCCCCC(=O)N1C[C@H](n2cc(-c3ccc(F)cc3)nn2)[C@@H](O)C[C@H]1c1ccc(C)cc1	3%[46.1 µM]	.	.	.	.	.
COc1ccccc1CNC(=O)Cn1ncc2c(C)n(Cc3ccccc3Cl)c(C)c2c1=O	?	.	-7	.	28%[46.1 µM]	-24%
Cc1nnc(SCC(=O)Nc2ccc(-c3nc4ccccc4s3)cc2)s1	10µM*	1%	58	0%	?	0%
C[C@]12CCC3C(CC[C@H]4CCCC[C@]34C)C1CC[C@@]2(O)CNCCO (stereo partly drawn)	?	10µM*	-1	-1%	1%	-17%
Cc1ccc(-c2cnc(NCc3c(F)cccc3Cl)n2C)cc1	?	.	-23	.	?	32%
CC(C)[C@@H](OCc1ccccc1)[C@H](C)CO/N=C1/[C@H]2CCn3c(=O)n(-c4ccccc4)c(=O)n3[C@H]2[C@H](O)[C@@H]2O[C@H]12	.	.	.	.	25%[14.2 µM]	.
Cc1ccc(-c2noc(CSc3nnc(Cc4ccccc4)n3-c3ccc(Cl)cc3)n2)cc1	1.6µM*	?	-12	-3%	?	-22%
CCOc1ccc(C(=O)N(Cc2sccc2C)C2CCS(=O)(=O)C2)cc1 (stereo not drawn)	11%[46.1 µM]	.	52	.	1%[46.1 µM]	-2%
CCN(CC)CCCNC(=O)c1sc2nc3n(c(=O)c2c1C)CCCCC3	1%[46.1 µM]	.	-15	.	.	-17%
CS(=O)(=O)Nc1cccc(-c2ccc3ncnc(NCCN4CCOCC4)c3c2)c1	.	.	.	.	.	2%
CCOC(=O)c1ccc(NC(=O)CC[C@@H](CC)C(=O)O)cc1	.	.	.	.	3%	.
SMILES	LASV entry inh	HCV inhibitor	HCMV inh	SARS PLP yeast	Marburg entry inh	FMDV antiviral
CCOc1ccc2ncc(S(=O)(=O)c3ccccc3)c(N3CCN(c4ccc(OC)cc4)CC3)c2c1	?	?	5	14%	?	-27%
S=C1NCN(Cc2cccnc2)CN1Cc1ccccc1	-10%	-12%	13	1%	-2%	-7%
COc1ccc(N(CC(=O)Nc2c(C)n(C)n(-c3ccccc3)c2=O)S(=O)(=O)c2ccc(F)cc2)cc1	-13%	3%	?	6%	1%	-15%
N/C(=N\OC(=O)c1ccccc1[N+](=O)[O-])c1ccccn1	?	-16%	-29	-14%	?	-58%
COc1ccc(C(=O)CCc2ccccc2)cc1	.	11µM*	?	2%	.	52%
O=C(c1cccc(F)c1F)N1CCOc2ccc(CN3CCN(Cc4ccccn4)CC3)cc2C1	.	.	.	.	.	10%
Cc1ccccc1C(=O)Nc1cccc(OCc2cc(=O)n3c4c(sc3n2)CCCC4)c1	13%[46.1 µM]	.	-2	.	-6%[46.1 µM]	-13%
COc1ccc(Cn2c(C(=O)O)c(CNC3CCCCCC3)c3ccc(OC)cc32)cc1	3%[46.1 µM]	.	-100*	.	.	-3%
COc1ccc(NC(=O)c2nn(C)c(=O)c3ccccc23)cc1S(=O)(=O)Nc1ccccc1Cl	.	13µM*	88	-1%	.	86%
COc1ccc(-c2onc(C)c2C)cc1S(=O)(=O)NCC1CCN(Cc2cc(C)ccc2C)CC1	?	.	?	.	.	5%
COc1ccccc1-c1cc2c(Nc3ccc4c(c3)OCCO4)nccc2n1C	.	.	-70*	.	.	.
CCOc1ccc(OCCSc2nc(-c3ccccc3)cc(=O)[nH]2)cc1	-18%	6%	-104*	3%	16%[46.1 µM]	-13%
O=C(c1ccc2c(c1)N(Cc1cccc(Cl)c1)C(=O)c1ccccc1S2(=O)=O)N1CCN(c2ccccn2)CC1	.	14µM*	-84*	2%	.	-6%
CCCc1nn2c(=O)cc(COC(=O)c3cccc(NC(=O)c4cccs4)c3)nc2s1	10%[46.1 µM]	.	24	.	.	12%
CN(C)CC(C)(O)c1ccc2c(c1)CN(Cc1cccn1-c1cccnc1)CCO2 (stereo not drawn)	.	.	.	.	.	9%
S=C(c1ccc(-c2ccc(Br)cc2)o1)N1CCOCC1	-26%	?	125	2%	?	18%
Cc1cc(C)c(S(=O)(=O)NCc2ccncc2)c(C)c1	?	?	-84*	-3%	?	-2%
O=C(O)c1ccc(N/N=C/c2ccc3nccnc3c2)cc1	.	21%	-78*	-1%	.	7.1µM*
CCOc1ccc(/C=N/NC(=O)C2CC2)c(OCC)c1	-23%[46.1 µM]	4.5µM*	-28	0%	7%[46.1 µM]	-12%
CCOCCc1nn2c(=O)cc(COC(=O)c3ccccc3NC(=O)C3CCCCC3)nc2s1	11%[46.1 µM]	.	-1	.	.	?
O=C(Cc1ccc(F)cc1)NCc1ccc2c(c1)CCN2C(=O)c1ccc(F)cc1	?	.	23	.	.	-21%
